In paper PMC4336329 (PLoS ONE, 2015):
In all, about 310,000 compounds went through this assay and about 14,000 (4.5%) showed an effect of 50% or more. Effects have a minus sign here. This excerpt belongs to a sample that is enriched for strong results.

target: human ether-à-go-go-related gene (hERG) potassium channel (human, UniProt Q12809); test: primary screen, population patch clamp on CHO cells stably expressing hERG; higher = less effect of the substance
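Also: peak tail current of the secondary pulse compared with the same well before compound.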

Chain of human ether-à-go-go-related gene (hERG) potassium channel (Q12809 whole entry, looked up): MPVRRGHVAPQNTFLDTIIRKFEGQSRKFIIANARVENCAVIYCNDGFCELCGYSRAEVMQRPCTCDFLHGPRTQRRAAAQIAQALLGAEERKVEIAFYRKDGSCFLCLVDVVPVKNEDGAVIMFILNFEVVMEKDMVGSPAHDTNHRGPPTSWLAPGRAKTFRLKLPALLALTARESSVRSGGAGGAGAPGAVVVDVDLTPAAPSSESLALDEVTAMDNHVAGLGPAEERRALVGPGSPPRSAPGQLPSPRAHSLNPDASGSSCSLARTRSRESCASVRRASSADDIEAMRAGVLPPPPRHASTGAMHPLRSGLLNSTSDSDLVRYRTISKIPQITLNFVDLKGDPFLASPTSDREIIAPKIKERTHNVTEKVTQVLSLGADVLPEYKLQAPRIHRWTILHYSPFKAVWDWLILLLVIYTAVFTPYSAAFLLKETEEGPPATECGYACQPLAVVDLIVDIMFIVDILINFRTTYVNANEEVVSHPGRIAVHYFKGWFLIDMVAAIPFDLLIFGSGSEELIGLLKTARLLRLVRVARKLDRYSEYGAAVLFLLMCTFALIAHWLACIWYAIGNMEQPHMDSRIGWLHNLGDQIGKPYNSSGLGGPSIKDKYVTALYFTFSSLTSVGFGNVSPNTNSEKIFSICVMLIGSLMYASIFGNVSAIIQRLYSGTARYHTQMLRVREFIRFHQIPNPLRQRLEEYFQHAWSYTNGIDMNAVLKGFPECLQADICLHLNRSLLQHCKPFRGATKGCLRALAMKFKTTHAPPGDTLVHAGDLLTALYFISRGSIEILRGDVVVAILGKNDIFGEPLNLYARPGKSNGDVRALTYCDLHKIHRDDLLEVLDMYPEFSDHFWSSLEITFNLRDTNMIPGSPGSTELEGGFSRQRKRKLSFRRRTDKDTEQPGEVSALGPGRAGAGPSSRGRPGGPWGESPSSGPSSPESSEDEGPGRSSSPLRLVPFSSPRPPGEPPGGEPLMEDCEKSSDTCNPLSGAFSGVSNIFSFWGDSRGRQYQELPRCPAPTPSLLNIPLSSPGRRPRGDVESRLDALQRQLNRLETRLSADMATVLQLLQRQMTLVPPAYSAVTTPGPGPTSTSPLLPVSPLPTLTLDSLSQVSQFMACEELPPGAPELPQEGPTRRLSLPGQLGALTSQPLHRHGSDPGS

SMILES | hERG current change (%, negative = inhibition) at 10uM [%]
O=C(O)CN1c2cccc3cccc(c23)S1(=O)=O | 32.4
COc1ccc(OCc2cc(C(=O)NCc3nc(C)cs3)no2)c(Cl)c1 | -17.2
Cc1ccc2sc(N(CCN(C)C)C(=O)c3ccc(S(=O)(=O)N4CC(C)OC(C)C4)cc3)nc2c1C.Cl (stereo not drawn) | 1.87
COc1ccc2nc(NC(=O)C34CC5CC(CC(NC(C)=O)(C5)C3)C4)sc2c1 | -11.1
CN(C)C1(CNC(=O)C2CCN(S(=O)(=O)c3cccc(C(F)(F)F)c3)CC2)CCCCC1 | -34.6
CSc1ncccc1C(=O)NCc1ccccc1Cl | -7.25
CC(C)NC(=O)c1sc(=S)n2c1[nH]c(=O)c1ccc(C(=O)NCCc3ccc(Cl)cc3)cc12 | 14.1
CN1CCc2c(c3ccccc3n2Cc2ccccc2)C1.Cl | -71.2
Cc1noc2ncnc(Sc3ccc(Br)cc3)c12 | -50.8
CCOC(=O)c1c(CN2CCN(c3ccccc3)CC2)oc2cc(Br)c(O)cc12.Cl | 14.3
COc1ccc(OC)c(CNC(=O)CCn2c(=O)c3cccn3c3ccc(F)cc32)c1 | -62.2
COc1cccc(-c2nc(CS(=O)(=O)CC(=O)NCCCN3CCN(C)CC3)c(C)o2)c1 | 3.5
Cc1cccc(C)c1NC(=O)COC(=O)c1ccc2c(c1)OCO2 | -4.84
CCn1cc(C(=O)NCCCN2CCC(C)CC2)c(=O)c2cc(S(=O)(=O)N3CCCC3)ccc21 | -7.61
COc1ccc(CNC(=O)c2cc3c(=O)n4cccc(C)c4nc3n(CC3CCCO3)c2=N)cc1 (stereo not drawn) | -77.2
CCCNCc1cc(OC)c(OCc2ccccc2)cc1Br.Cl | -28.2
COc1cccc(C=Nc2ccc(N3CCOCC3)cc2)c1O | 17.9
Cc1ccc(-c2nc(CS(=O)CC(=O)NC3CCCC3)c(C)o2)cc1 (stereo not drawn) | -13.3
O=C(c1ccccn1)N1CCCC(N2CCN(c3cccc(C(F)(F)F)c3)CC2)C1 (stereo not drawn) | -28.8
O=C(CN1C(=O)NC2(CCCC2)C1=O)N1CCN(S(=O)(=O)c2cccc(C(F)(F)F)c2)CC1 | -5.43
O=C(Nc1ccccc1)c1ccncc1 | 1.31

SMILES | hERG current change (%, negative = inhibition) at 10uM [%]
O=C(NCCC1CCCCN1S(=O)(=O)c1cccs1)C(=O)Nc1ccc(F)cc1 (stereo not drawn) | -6.79
O=S(=O)(CCc1nc2ccccc2o1)c1ccc(Cl)cc1 | -7.14
CCCCCC(=O)N1CCN(S(=O)(=O)c2ccc3c(c2)OCCO3)CC1 | -61
CC(C)(C)[C@@H]1C=C(C(=O)N2CCN(Cc3ccc4c(c3)OCO4)CC2)O[C@H](OCc2ccc(CO)cc2)C1 | -35
Cc1cccc(NC(=O)C2CCCN(c3ncnc4c3nc3n4CCCCC3)C2)n1 (stereo not drawn) | -54.2
CC(C)c1ccc2oc(=O)cc(CN3CCN(c4ccccc4)CC3)c2c1 | -10.4
COc1ccc2nc(SC(C)C(=O)NC3(C#N)CCCCC3)[nH]c2c1 (stereo not drawn) | -20.1
CC(=O)O[C@H]1CC[C@@]2(C)C(CCC3C2CC[C@]2(C)OC(=O)CCC32)C1 (stereo partly drawn) | -10.7
FC(F)(F)c1cc(-c2cccs2)nc(-n2cc(Cl)cn2)n1 | 0.253
O=C(NCc1ccncc1)c1ccc(NS(=O)(=O)c2cccc([N+](=O)[O-])c2)cc1 | 19.2
CN(C)Cc1nnnn1-c1cccc(-n2nnnc2CN(C)C)c1 | 12.3
O=C(CN(C(=O)c1csnn1)c1ccc(F)cc1)NCc1ccc2c(c1)OCO2 | 9.12
CC(C)(C)C(=O)C[n+]1cccc(C(N)=O)c1.[Br-] | 21
COc1cccc(NC(=O)CCC2CCN(C(=O)c3ccc(C(C)=O)s3)CC2)c1 | -36.9
CC1CCCN(C(=O)CNC(=O)Cn2ccc3ccccc3c2=O)C1 (stereo not drawn) | -5.78
COC(=O)Cn1cnc2sc(C)c(S(=O)(=O)N3CCN(c4ccccc4OC)CC3)c2c1=O | -5.55
O=C(N1CCN(c2ccc(F)cc2)CC1)C12CC3CC(CC(C3)C1)C2 | 5.05
COc1ccc(/C(N)=N/O)cc1O | 5.51
NC(=O)CSc1nc2c(sc3ccccc32)c(=O)n1CCCN1CCOCC1 | -52.8
Cc1nc(C)c(C(=O)Nc2cccc(C)c2C)o1 | -0.939
COc1ccc(-c2nn(-c3ccccc3F)cc2CNCCn2nc(C)cc2C)cc1 | -50.2

SMILES | hERG current change (%, negative = inhibition) at 10uM [%]
O=C(c1ccc(Cl)cc1[N+](=O)[O-])N1CCN(c2ccccn2)CC1 | -34
Cc1ccc2[nH]c(=O)c(CN(CCCN3CCOCC3)C(=O)NC3CCCCC3)cc2c1 | -25.7
Cc1cc(C)n(C(=O)CCCC(=O)n2nc(C)cc2C)n1 | -4.17
CCC(=NCCc1c(C)[nH]c2ccccc12)C1=C(O)CC(c2ccccc2)CC1=O (stereo not drawn) | 6.02
CCOC(=O)C1(CCOc2ccccc2)CCN(Cc2ccc(O)c(Cl)c2)CC1 | -53
CCN(C(=O)CSc1ccc2ccccc2n1)C1CCS(=O)(=O)C1 (stereo not drawn) | -7.61
CCN1C(=O)/C(=C/C=C2\C=CN(CC)c3ccccc32)SC1=S | -4.57
CN(CC(=O)N1CCN(c2ccccn2)CC1)S(=O)(=O)c1ccccc1 | -12.8
Cn1c(=O)c2c(ncn2CC(=O)N(Cc2ccccc2)c2ccccn2)n(C)c1=O | -50.7
Cc1ccc(CNC(=O)CCSCCC(=O)NCc2ccc(C)cc2)cc1 | 7.08
COc1ccc(CN(CCc2ccccc2)Cc2ccccc2)cc1OC.O=C(O)C(=O)O | -9.99
Nc1nonc1-n1nnc(C(=O)N/N=C/c2cccc(Cl)c2)c1CSc1ccc(Cl)cc1 | 23.9
Cc1ccc(S(=O)(=O)NC(C)c2ccccc2)cc1[N+](=O)[O-] (stereo not drawn) | 9.16
O=c1ccc(Cl)cn1Cc1ccccc1F | 5.34
N#C/C(=C(/O)COC(=O)c1cccnc1Cl)c1nc2ccccc2[nH]1 | 25.6
O=C(Nc1nnc(-c2ccncc2)o1)c1ccc2ccccc2c1 | -3.08
O=C(Nc1cccc(F)c1)C1CCN(C(=O)c2ccco2)CC1 | -26.4
CN(C)S(=O)(=O)c1cccc(NC(=O)c2cncc(Br)c2)c1 | -3.39
Cc1ccc(COc2ccsc2C(=O)NNC(N)=S)cc1 | 19.9
Cc1ccc2nc3c(cc(C(=O)NCCc4ccccc4)c(=N)n3CC3CCCO3)c(=O)n2c1 (stereo not drawn) | -76.9
CCOC(=O)c1c(C)n(C)c2ccc(OC(C)C(=O)OC)cc12 (stereo not drawn) | -10

SMILES | hERG current change (%, negative = inhibition) at 10uM [%]
COc1ccc(CN2C(=O)c3cccnc3C2=O)cc1S(=O)(=O)N1CCOc2ccc(C)cc21 | -11.6
CCOC(=O)Cn1cc(C(=O)c2ccccc2F)c2ccccc21 | -71
Cc1ccc(S(=O)(=O)N2CCC(C(=O)Nc3ccccc3N3CCCCC3)CC2)cc1C | -9.46
COc1ccc2cc(C(=O)NCc3ccccc3CN3CCCC3)ccc2c1 | -68.2
C=CCC(=O)NC1CC(C)(C)Cc2c1cnn2-c1ccccc1C (stereo not drawn) | 4.35
O=c1cc(CN2CCN(C/C=C/c3ccccc3)CC2)c2cc(O)c(-c3ccccc3)cc2o1 | 11.6
COc1ccc(-n2cc(CNCC3CCOCC3)c(-c3cccc(F)c3)n2)cc1 | -78.5
Cc1sc(NC(=S)NC(=O)c2ccccc2)c(C#N)c1C | 0.195
O=C(COC(=O)c1ccc(O)cc1)Nc1ccc2[nH]c(=O)[nH]c2c1 | 2.48
O=C(Nc1ccc(F)cc1)OC1CN2CCC1CC2 (stereo not drawn) | -27.5
CC(C)OCCCN(CC(O)c1ccccc1)CC(O)c1ccccc1.O=C(O)C(=O)O (stereo not drawn) | -10.1
Cc1cc(C)c2sc(N(CCCN(C)C)C(=O)COc3ccc(Cl)cc3)nc2c1.Cl | -1.13
O=C(CCc1ccccc1)Nc1ccncc1 | -56.8
COc1cc(OC)c(N(C)C(=O)c2cc3c(s2)-c2ccccc2S(=O)(=O)C3)cc1Cl | -13.2
COc1nc(OC)nc(N2CCC(C(=O)NCc3ccco3)CC2)n1 | -18.3
O=C(Nc1ccc(F)cc1F)N1CCN(C/C=C/c2ccccc2)CC1 | -39.9
CCOC(=O)c1oc2ccccc2c1CN1CCCCC1.Cl | -55
COc1cccc(C(=O)N2CCN(Cc3cc(Br)ccc3OC)CC2)c1.O=C(O)C(=O)O | -51.8
COc1cc(C(=O)Nc2nc3ccccc3[nH]2)ccc1OC(F)F | 18
CCOc1ccc(CN2CCN(Cc3cc4c(cc3Cl)OCO4)CC2CCO)cc1 (stereo not drawn) | -73.3
CCOC(=O)c1cnc2cc(C)ccn2c1=O | -7.41
